Source: PubChem BioAssay (National Center for Advancing Translational Sciences (NCATS))
This is a sample that favours compounds with a hit; in the whole collection about 3.2% have one here.
TSHR agonist: activates the human thyroid stimulating hormone receptor; HEK293-CNG-TSHR cells (CNG channel as cAMP sensor), membrane potential dye, cAMP; Potency, µM (titrated, usually from 57.1 µM), actives largely listed as activators; 73,000 compounds, 0.48% hits; AID 926; active means well fitted activation curve with a large enough effect in the main read-out, with a control signal flat, not every such curve was filed as active; inconclusive means small, poorly fitted or top-dose-only effect, or a change in a side signal; inactive means no such curve, though single readings can be large or run the other way; reference of the percent scale not stated here;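 further: the control signal comes from parental cells without the receptor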
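HEK 293 cells stably expressing TSHR and a modified CNG channel, with CNG-only parental cells as counterscreen, were preloaded 60 min at room temperature with membrane potential dye containing 100 uM RO 20-1724. Compound exposure was 30 min, and depolarization was read as fluorescence at 590 nm.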
BRCT inh green: inhibitors of human BRCA1 BRCT-phosphoprotein interaction (green fluorophore); 75,000 compounds, 0.05% hits; Potency, µM (series often up to 76.9 µM), most hits filed as inhibitors; BRCA1 BRCT-phosphopeptide binding, green fluorescence polarization
Target sequence (P38398 whole entry, looked up): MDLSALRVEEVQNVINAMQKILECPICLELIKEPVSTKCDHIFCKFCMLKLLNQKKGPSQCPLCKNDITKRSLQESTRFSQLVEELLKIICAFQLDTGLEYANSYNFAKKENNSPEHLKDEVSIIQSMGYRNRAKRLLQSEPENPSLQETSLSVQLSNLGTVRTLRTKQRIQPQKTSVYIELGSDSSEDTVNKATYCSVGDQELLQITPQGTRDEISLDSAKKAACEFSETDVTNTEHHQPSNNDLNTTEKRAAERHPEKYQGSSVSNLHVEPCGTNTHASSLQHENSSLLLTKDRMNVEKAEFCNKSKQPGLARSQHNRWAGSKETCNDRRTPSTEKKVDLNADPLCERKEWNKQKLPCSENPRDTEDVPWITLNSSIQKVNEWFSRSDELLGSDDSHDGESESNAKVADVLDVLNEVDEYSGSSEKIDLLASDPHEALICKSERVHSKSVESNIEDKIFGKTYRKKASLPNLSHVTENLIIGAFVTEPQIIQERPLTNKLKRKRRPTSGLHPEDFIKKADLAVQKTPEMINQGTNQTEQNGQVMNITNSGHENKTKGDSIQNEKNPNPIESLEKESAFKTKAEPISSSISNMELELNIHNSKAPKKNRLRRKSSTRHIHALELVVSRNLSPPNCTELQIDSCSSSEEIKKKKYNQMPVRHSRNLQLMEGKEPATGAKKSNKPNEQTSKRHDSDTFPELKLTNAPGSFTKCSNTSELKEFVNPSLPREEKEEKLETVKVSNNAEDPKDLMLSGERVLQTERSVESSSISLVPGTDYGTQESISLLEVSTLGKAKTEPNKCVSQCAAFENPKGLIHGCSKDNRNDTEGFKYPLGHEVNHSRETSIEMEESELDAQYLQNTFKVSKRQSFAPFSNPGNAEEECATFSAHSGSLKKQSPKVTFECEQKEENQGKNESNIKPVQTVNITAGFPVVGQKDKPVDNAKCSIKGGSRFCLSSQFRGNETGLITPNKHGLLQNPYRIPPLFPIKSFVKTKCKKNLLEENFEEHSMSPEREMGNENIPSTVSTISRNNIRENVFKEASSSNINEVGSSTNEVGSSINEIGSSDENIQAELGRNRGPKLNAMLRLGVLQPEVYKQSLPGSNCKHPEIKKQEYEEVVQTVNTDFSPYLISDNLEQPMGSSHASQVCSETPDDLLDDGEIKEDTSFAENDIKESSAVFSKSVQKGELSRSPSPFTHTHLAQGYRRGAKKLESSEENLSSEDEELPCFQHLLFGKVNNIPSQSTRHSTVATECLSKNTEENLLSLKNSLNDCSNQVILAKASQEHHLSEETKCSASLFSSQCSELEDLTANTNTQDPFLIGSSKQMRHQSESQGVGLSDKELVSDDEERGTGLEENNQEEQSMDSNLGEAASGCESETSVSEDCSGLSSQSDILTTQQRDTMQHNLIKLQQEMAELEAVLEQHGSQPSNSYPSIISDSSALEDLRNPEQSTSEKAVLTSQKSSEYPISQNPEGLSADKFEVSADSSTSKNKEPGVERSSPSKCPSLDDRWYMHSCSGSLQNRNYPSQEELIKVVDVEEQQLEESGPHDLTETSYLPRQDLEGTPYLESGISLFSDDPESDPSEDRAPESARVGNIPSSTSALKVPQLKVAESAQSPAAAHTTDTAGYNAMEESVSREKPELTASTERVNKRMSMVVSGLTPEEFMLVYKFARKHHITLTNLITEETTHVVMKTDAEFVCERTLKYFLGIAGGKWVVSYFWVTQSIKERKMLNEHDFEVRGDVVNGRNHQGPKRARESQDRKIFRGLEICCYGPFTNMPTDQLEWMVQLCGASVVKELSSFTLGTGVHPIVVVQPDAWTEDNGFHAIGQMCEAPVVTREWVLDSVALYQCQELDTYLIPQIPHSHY
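Fluorescence polarization: His-tagged BRCT (~35 kDa BRCA1 C-terminus, 250 nM) bound to 100 nM fluorescein-labeled phosphorylated 10-aa BACH1 peptide, pH 7.3 phosphate buffer with DTT and Tween 20. Compounds incubated 12 min at room temperature; inhibition read as lowered polarization.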
HEK293 cAMP ctrl: parental HEK293 cAMP activation (counter-screen). parental HEK293 CNG cAMP sensor, membrane potential fluorescence. Potency, µM (doses to about 57.1 µM), usual class: activators. 73,000 compounds, 2.5% hits; further: nearly all actives have a fitted effect of over 55% in size
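Parental HEK 293 cells stably expressing a cAMP-gated CNG channel were loaded with membrane potential dye containing 100 uM RO 20-1724 for 60 min. Compound added for 30 min; depolarization read as fluorescence intensity at 590 nm.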
Pol III holo inh: inhibitors of bacterial DNA polymerase III holoenzyme | reconstituted DNA polymerase III holoenzyme replication, biochemical | Potency, µM (series often up to 57.1 µM) | 71,000 compounds, 0.25% hits
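Reconstituted *E. coli* holoenzyme (0.35 nM Pol III, 1 nM beta, 154 nM SSB, 2 nM primase) was preincubated with compound for 15 min at RT. Synthesis on 1.4 nM ssM13Gori ran 35 min, then was stopped with PicoGreen/EDTA and read as dsDNA fluorescence.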
BRCT inh red: inhibitors of human BRCA1 BRCT-phosphoprotein interaction (red fluorophore) | P38398 | BRCT-phosphopeptide binding, red fluorescence polarization | Potency, µM (top dose mostly 76.9 µM), actives largely listed as inhibitors | 75,000 compounds, 0.03% hits | AID 892
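Fluorescence polarization: 100 nM His-tagged BRCA1 BRCT with 100 nM TAMRA-labelled phospho-BACH1 decapeptide, phosphate buffer pH 7.3 with 150 mM NaCl, DTT, 0.01% Tween 20; 12 min RT. Binding inhibition seen as FP decrease.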
YjeE inh: inhibitors of E. coli YjeE (TsaE) | Potency, µM | 71,000 compounds, 0.05% hits | P0AF67 | purified YjeE enzyme, qHTS inhibition assay
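Fluorescence polarization of a BODIPY Texas Red–ADP probe (2 uM) bound to purified YjeE (10 uM) was read after 15 min room-temperature incubation with compounds. Loss of polarization marks inhibitors; ADP serves as titrated control.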
Numbers stand for hits; - = inactive; ? = inconclusive; . = no result given; ! = a repeat was not active; [ ] = dose if it differs, or a comment. Unless noted, the call rests on the fitted dose curve; in most records, active means well fitted curve in the direction sought with a large enough effect; inconclusive means small, poorly fitted or top-dose-only effect, or another doubt; inactive means no such curve, though single readings can be large; an effect the other way counts as inactive or inconclusive.

SMILES	TSHR agonist	BRCT inh green	HEK293 cAMP ctrl	Pol III holo inh	BRCT inh red	YjeE inh
COc1ccccc1CNc1ncnc2ccc(-c3ccc(C(=O)N(C)C)cc3)cc12	.	-	-	-	-	-
Cc1cc(C)n2nc(NCc3cccc(Br)c3)nc2n1	1µM	-	-	-	-	-
COc1ccc(OC)c(NC(=O)Nc2cccc(Cn3cccn3)c2)c1	-	-	-	-	-	-
O=c1nc2s/c(=C\c3ccco3)c(=O)n2nc1Cc1ccc(F)cc1	-	-	-	16µM	-	-
CCOc1ccc(-c2nnc3sc(COc4ccc(Cl)cc4)nn23)cc1	?	-	25µM	-	-	-
CCC(C)(C)n1nnnc1C(c1ccncc1)N1CCN(c2cccc(OC)c2)CC1 (configuration not stated)	?	-	2.5µM	-	-	-
CCOC(=O)c1cc(-c2ccco2)nc2c1c(C)nn2CCC#N	?	-	?	-	-	-
Cc1ccc(-n2nnnc2SCC(N)=O)c(C)c1	-	-	-	-	-	-
CCC(=O)Nc1cccc(-c2cn3ccsc3n2)c1	-	-	-	-	-	-
Cc1ccc(-c2nn3c(-c4ccco4)nnc3c3ccccc23)cc1S(=O)(=O)NCC1CCCO1 (configuration not stated)	?	-	20µM	-	-	-
Cn1c(=O)c2c(nc(NCCNC(=O)c3ccco3)n2Cc2ccc(Cl)cc2Cl)n(C)c1=O	-	-	-	-	-	-
CCOc1ccc(N(CC(=O)NCc2ccc(F)cc2)S(=O)(=O)c2c(C)noc2C)cc1	-	-	-	-	-	-
COc1ccc(OC)c(NC(=O)C2CCCN(S(=O)(=O)c3c(C)noc3C)C2)c1 (configuration not stated)	-	-	-	-	-	-
CCCn1c(CN(C)Cc2ccccc2)nc2c1c(=O)n(C)c(=O)n2C	?	-	?	-	-	-
COc1ccc(CN(C(=O)CNC(=O)c2ccco2)C(C(=O)NC2CCCC2)c2ccco2)cc1 (configuration not stated)	-	-	-	-	-	-
COc1ccc(S(=O)(=O)N(CC(=O)Nc2ccc3c(c2)OCO3)c2ccccc2OC)cc1	6.31µM	-	-	-	-	-
COc1ccc(OC)c(C2NC(=O)NC(C)=C2C(=O)Nc2ccc(C)cc2C)c1 (configuration not stated)	-	-	-	-	-	-
Cc1ccc(B(O)O)cc1	-	-	-	.	-	.
CC1CCc2c(nc3ncnn3c2N2CCN(c3ccccc3)CC2)C1 (configuration not stated)	?	-	25µM	-	-	-
CCCC(=O)Nc1nn(C)c2nc3c(C)cccc3cc12	-	-	-	-	-	-
O=C(c1cc(C(F)(F)F)cc(C(F)(F)F)c1)N1CCC2(CC1)CCN(c1ccncc1)CC2	?	-	3.16µM	-	-	-
O=S(=O)(c1ccc2ccccc2c1)N1CCCOC1	-	-	-	-	-	-
O=C(c1cccc(F)c1)N1CCC2(CC1)CCN(c1ccncc1)CC2	?	-	3.98µM	-	-	-
O=c1c(/C=N/O)c(Nc2ccccc2)nc2ccccn12	-	-	-	-	-	-
COC(=O)c1ccccc1NC(=O)c1ccc(F)cc1	?	-	?	-	-	-
SMILES	TSHR agonist	BRCT inh green	HEK293 cAMP ctrl	Pol III holo inh	BRCT inh red	YjeE inh
C[C@@H]1C=C[C@](Cc2ccccc2)(C(=O)NCCN2CCOCC2)N1C(=O)c1ccccc1	?	-	16µM	-	-	-
N#Cc1nc(COc2ccccc2)oc1N1CCOCC1	-	-	-	-	-	-
CC(c1ccco1)N(C(=O)COc1ccc(Cl)cc1Cl)c1ccccn1 (configuration not stated)	?	-	25µM	-	-	-
CC(C)Cn1c(=O)c(C(=O)NCc2ccccn2)c(O)c2ccccc21	?	-	25µM	-	-	-
COc1cccc(-n2c(COc3ccc(C)cc3)nnc2SCC(N)=O)c1	-	-	-	-	-	-
CCC(C(=O)N1CCN(c2cccc(Cl)c2)CC1)c1ccccc1 (configuration not stated)	?	-	25µM	-	-	-
Cn1c(SCC(=O)OC2CCCCC2)nnc1-c1ccc2c(c1)OCO2	?	-	?	-	-	-
COc1ccc(NC(=O)c2oc3ccccc3c2NC(=O)COc2ccccc2OC)c(OC)c1	-[11.4 µM]	-	-	-	-	-
Cc1cccc(OCCCC(=O)Nc2ccc(N3CCOCC3)cc2)c1	3.16µM	-	-[11.4 µM]	-[11.4 µM]	-	-
O=C(O)c1cccc(-n2cccc2/C=N/O)c1	-	-	-	16µM	-	-
CC(=O)Nc1ccc(S(=O)(=O)NCCc2cc3c(C)ccc(C)c3[nH]c2=O)cc1	?	-	25µM	-	-	-
Cn1cccc1Cc1nnc(SCC(=O)NCC2CCCO2)n1CCc1ccccc1 (configuration not stated)	-	-	-	-	-	-
COC(=O)[C@@]1(Cc2ccc(OC)cc2)[C@H]2c3cc(C(=O)N(C)C)n(Cc4ccc(C)o4)c3C[C@H]2CN1C(=O)c1ccccc1	?	-	15.8µM	-	-	-
O=c1c2cnn(-c3ccccc3)c2nc(-c2ccco2)n1-c1ccccc1	?	-	20µM	-	-	-
CCOC(=O)c1cc(-c2ccc(/C=N\n3cnnc3)o2)ccc1Cl	-	-	-	-	-	-
O=C(NC1CCCCC1)C(c1cccs1)N(Cc1cccs1)C(=O)c1ccco1 (configuration not stated)	?	-	0.4µM	-	-	-
COc1ccccc1-n1c(SC)nc(O)cc1=O	?	-	31.6µM	-	-	-
CCOc1ccc(-c2nnc3sc(COc4ccc(C)cc4)nn23)cc1	?	-	20µM	-	-	-
O=C(Cc1ccccc1)Nc1nc(-c2cccs2)cs1	-	-	-	-	-	-
Cc1ccc(-c2noc(CCC(=O)NC3CCCc4ccccc43)n2)cc1 (configuration not stated)	?	-	32µM	-	-	-
CCOC(=O)C1CCN(C(=O)c2ccc(NC(=O)C3CCCO3)cc2)CC1 (configuration not stated)	-[11.4 µM]	-	-	-	-	-
COc1ccc(S(=O)(=O)Nc2ccc3c(c2)OCO3)cc1C(=O)O	?	-	31.6µM	.	-	.
COc1ccccc1-c1cncnc1N(C)Cc1ccco1	.	-	-	-	-	-
O=[N+]([O-])c1cccc2c[nH]nc12	.	-	-	15.8µM	-	-
Cc1ccc(-c2nn(C)c(=O)c3ccccc23)cc1S(=O)(=O)NCCN1CCOCC1	-	-	-	-	-	-
COc1ccc(OC)c(CCNC(=O)CS(=O)(=O)Cc2nc(-c3ccccc3C)oc2C)c1	?	-	15.8µM	-	-	-
